Results from PubChem BioAssay (NCI).
“And” between values parts separate entries of the source, which are not always exact repeats. Identical values can stand only once. This is part of a sample that, as a whole, favours compounds with a hit. Of some 83,000 tested, about 20% had one in any assay.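 Compound tested at a single concentration for 48 hours in 96-well plates; a percent growth value below 10 was scored as active.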 The source made the active and inactive calls.

Experiments:
Test in all cases: NCI-60 one-dose screen, 48 h (100 = growth as untreated, 0 = no growth, -100 = all killed)
[1] = tested on: SR leukemia; conditions: 10 µM unless noted
[2] = tested on: RPMI-8226 leukemia; conditions: 10 µM unless noted
[3] = tested on: OVCAR-8 ovarian; conditions: 10 µM unless noted
[4] = tested on: OVCAR-5 ovarian; conditions: 10 µM unless noted
[5] = tested on: OVCAR-4 ovarian; conditions: 10 µM unless noted
[6] = tested on: SK-OV-3 ovarian; conditions: 10 µM unless noted
[7] = tested on: IGROV1 ovarian; conditions: 10 µM unless noted
[8] = tested on: OVCAR-3 ovarian; conditions: 10 µM unless noted
[9] = tested on: HS 578T breast; conditions: 10 µM unless noted
[10] = tested on: NCI/ADR-RES ovarian; conditions: 10 µM unless noted
[11] = tested on: T-47D breast; conditions: 10 µM unless noted
[12] = tested on: MDA-MB-435 melanoma; conditions: 10 µM unless noted
[13] = tested on: SW-620 colon; conditions: 10 µM unless noted
[14] = tested on: MCF7 breast
[15] = tested on: HCT-116 colon; conditions: 10 µM unless noted
[16] = tested on: HCC-2998 colon; conditions: 10 µM unless noted
[17] = tested on: KM12 colon; conditions: 10 µM unless noted
[18] = tested on: BT-549 breast; conditions: 10 µM unless noted

Row | SMILES | growth [1] | growth [2] | growth [3] | growth [4] | growth [5] | growth [6] | growth [7] | growth [8] | growth [9] | growth [10] | growth [11] | growth [12] | growth [13] | growth ([14]; 10 µM unless noted) | growth [15] | growth [16] | growth [17] | growth [18] | growth ([14]; 10 µM) | growth ([14]; 100 µM)
1 | NCCSSC/C=C\CSSCCN | 107% (inactive) | 94.9% (inactive) | 97% (inactive) | 121% (inactive) | 103% (inactive) | 99.8% (inactive) | 115% (inactive) | 109% (inactive) | 93% (inactive) | 107% (inactive) | 86.4% (inactive) | 105% (inactive) | 102% (inactive) | 97.2% (inactive) | 94.3% (inactive) | 112% (inactive) | 102% (inactive) | – | – | –
2 | CCOC(C)=N | 87.4% (inactive) | 92.7% (inactive) | 109% (inactive) | 102% (inactive) | 100% (inactive) | 97% (inactive) | 151% (inactive) | 110% (inactive) | 150% (inactive) | 109% (inactive) | – | 118% (inactive) | 107% (inactive) | 104% (inactive) | 95.1% (inactive) | 103% (inactive) | 111% (inactive) | 108% (inactive) | – | –
3 | CCC(C)(O)CCC(C)(O)CC (stereo not drawn) | 97.4% (inactive) | 108% (inactive) | 102% (inactive) | 114% (inactive) | 111% (inactive) | 99% (inactive) | 103% (inactive) | 107% (inactive) | 108% (inactive) | 99.2% (inactive) | 96% (inactive) | 111% (inactive) | 112% (inactive) | – | 101% (inactive) | 87.7% (inactive) | 103% (inactive) | 107% (inactive) | – | –
4 | Cn1c(-c2ccccc2)cc(=O)cc1-c1ccccc1 | 69.5% (inactive) | 78.9% (inactive) | 80.1% (inactive) | 79.2% (inactive) | 85.6% (inactive) | 92.4% (inactive) | 88% (inactive) | 122% (inactive) | 105% (inactive) | 82.2% (inactive) | – | 116% (inactive) | 51.7% (inactive) | 53.3% (inactive) | 61.6% (inactive) | 127% (inactive) | 98.5% (inactive) | 86.8% (inactive) | – | –
5 | Cc1ccc(NC(=S)N/C=C(\c2ccccc2)S(=O)Cc2ccccc2)c(C)c1 (stereo not drawn) | 96.5% (inactive) | 94% (inactive) | 99.2% (inactive) | 97% (inactive) | 91.3% (inactive) | 100% (inactive) | 112% (inactive) | 106% (inactive) | 94.8% (inactive) | 105% (inactive) | – | 97.9% (inactive) | 98% (inactive) | 90.3% (inactive) | 100% (inactive) | 105% (inactive) | 102% (inactive) | 99.3% (inactive) | – | –
6 | COc1ccc(/C=C/C(=O)O)cc1OC | 110% (inactive) and 106% (inactive) | 102% (inactive) and 106% (inactive) | 108% (inactive) and 103% (inactive) | 106% (inactive) and 109% (inactive) | 105% (inactive) and 113% (inactive) | 103% (inactive) and 107% (inactive) | 104% (inactive) and 115% (inactive) | 108% (inactive) and 104% (inactive) | 103% (inactive) and 102% (inactive) | 108% (inactive) and 105% (inactive) | 107% (inactive) and 106% (inactive) | 109% (inactive) and 112% (inactive) | 103% (inactive) and 102% (inactive) | 97.9% (inactive) and 102% (inactive) | 99.5% (inactive) and 105% (inactive) | 119% (inactive) and 102% (inactive) | 109% (inactive) | – | – | –
7 | Clc1ccc(/C=C/c2ccc3ccccc3n2)cc1 | 29% (inactive) and 59.4% (inactive) | 5.44% (active) and 63% (inactive) and 86.9% (inactive) | 28.9% (inactive) and 86.1% (inactive) and 109% (inactive) | 35.6% (inactive) and 92.6% (inactive) and 74.5% (inactive) | 79% (inactive) and 88.3% (inactive) and 86.5% (inactive) | 20.4% (inactive) and 83% (inactive) and 84.6% (inactive) | 52.6% (inactive) and 27.6% (inactive) and 75.1% (inactive) | -20.4% (active) and 106% (inactive) and 92.8% (inactive) | -20% (active) and 168% (inactive) and 96.4% (inactive) | 83.6% (inactive) and 92% (inactive) and 79.4% (inactive) | 18.6% (inactive) and 65.6% (inactive) and 52.5% (inactive) | -38.5% (active) and 85.2% (inactive) and 92.6% (inactive) | 22.8% (inactive) and 108% (inactive) and 97.1% (inactive) | 15.1% (inactive) and 65.5% (inactive) and 67.1% (inactive) | 18.5% (inactive) and 77% (inactive) and 63.4% (inactive) | 7.83% (active) and 104% (inactive) and 91.5% (inactive) | 16.3% (inactive) and 97% (inactive) and 94.7% (inactive) | – | – | –
8 | OC1CCCN(Cc2ccccc2)C1 (stereo not drawn) | 88.6% (inactive) | 90.5% (inactive) | 105% (inactive) | 108% (inactive) | 129% (inactive) | 99.7% (inactive) | 112% (inactive) | 113% (inactive) | 118% (inactive) | 101% (inactive) | – | 107% (inactive) | 107% (inactive) | 102% (inactive) | 103% (inactive) | 116% (inactive) | 107% (inactive) | 112% (inactive) | – | –
9 | ON=C(C1CCCCC1)C1CCCCC1 | 97.2% (inactive) | 105% (inactive) | 107% (inactive) | 89.5% (inactive) | 107% (inactive) | 106% (inactive) | 102% (inactive) | 105% (inactive) | 101% (inactive) | 103% (inactive) | 87.3% (inactive) | 103% (inactive) | 102% (inactive) | 93.3% (inactive) | 100% (inactive) | 109% (inactive) | 95.5% (inactive) | – | – | –
10 | C#CCOC(=O)C(N)CS (stereo not drawn) | 102% (inactive) | 102% (inactive) | 110% (inactive) | 79.9% (inactive) | 101% (inactive) | 101% (inactive) | 104% (inactive) | 103% (inactive) | 137% (inactive) | 102% (inactive) | – | 96.6% (inactive) | 97.1% (inactive) | – | 101% (inactive) | 107% (inactive) | 102% (inactive) | 108% (inactive) | 93% (inactive) | 90.4% (inactive) and 76.4% (inactive)
11 | COc1cc(C2c3cc4c(cc3C(OC(=O)C[n+]3ccccc3)C3COC(=O)C23)OCO4)cc(OC)c1OC (stereo not drawn) | 11.5% (inactive) | 36.2% (inactive) | 14.7% (inactive) | 54% (inactive) | 41.5% (inactive) | 33% (inactive) | 16.5% (inactive) | -57.7% (active) | 34.7% (inactive) | -3.91% (active) | – | -8.6% (active) | 21.3% (inactive) | 9.23% (active) | 5.09% (active) | 13.3% (inactive) | -8.66% (active) | 19.8% (inactive) | – | –
12 | COC(=O)c1nc(=S)[nH]c(C(=O)OC)c1C(=O)c1ccc(OC)cc1 | 105% (inactive) | 111% (inactive) | 109% (inactive) | 103% (inactive) | 112% (inactive) | 149% (inactive) | 99.9% (inactive) | 119% (inactive) | 76.1% (inactive) | 99.8% (inactive) | 125% (inactive) | 110% (inactive) | 105% (inactive) | – | 115% (inactive) | 118% (inactive) | 103% (inactive) | 109% (inactive) | – | –
13 | O=C(N=C1C(=O)C2(CCCCC2)C2(N=C(c3ccccc3)OC2=O)C12CCCCC2)c1ccccc1 (stereo not drawn) | 71.8% (inactive) | 53.2% (inactive) | 75.4% (inactive) | 85.8% (inactive) | 73.8% (inactive) | 99.3% (inactive) | 75% (inactive) | 63.6% (inactive) | 95.9% (inactive) | 76.8% (inactive) | 35.7% (inactive) | 89.1% (inactive) | 71.5% (inactive) | – | 39.5% (inactive) | 59.2% (inactive) | 55.6% (inactive) | 86.9% (inactive) | – | –
14 | C(#CCN1CCOCC1)CCCN1CCOCC1 | 124% (inactive) and 109% (inactive) | 112% (inactive) | 105% (inactive) and 106% (inactive) | 102% (inactive) and 82.7% (inactive) | 102% (inactive) | 104% (inactive) and 106% (inactive) | 116% (inactive) and 106% (inactive) | 116% (inactive) and 111% (inactive) | 112% (inactive) and 114% (inactive) | 105% (inactive) and 104% (inactive) | – | 102% (inactive) and 101% (inactive) | 109% (inactive) and 106% (inactive) | – | 105% (inactive) and 107% (inactive) | 99.6% (inactive) and 98.9% (inactive) | 105% (inactive) and 106% (inactive) | 99.5% (inactive) and 53.3% (inactive) | – | –
